Experimental data as given in ChEMBL document CHEMBL4513216, “Probing the Open Global Health Chemical Diversity Library for Multistage-Active Starting Points for Next-Generation Antimalarials” (ACS Infect Dis, 2020).
About 8,600 (12%) of roughly 69,000 compounds showed an effect of 50% or more. Only a selection was taken, and strong results are over-represented in it overall.

System: Plasmodium berghei
Experiment: Screen against P. berghei liver stage (PbLuc), transformed with Luciferase, at 10uM
Format: functional, HepG2
Conditions: tested at 10 uM

SMILES | INHIBITION
Cn1ccc(C(=O)N2CCN(c3nccs3)CC2)cc1=O | 28.8%
COC(=O)CNC(=O)Cn1ccc2ccc(F)cc21 | 13.9%
CCc1oc2ccc(NS(C)(=O)=O)cc2c1C(=O)OC | 12.8%
CC(=O)Nc1cccc2c1ccn2CC(=O)NC(C)C | 22%
CCOCC1CN(C(=O)c2cscn2)Cc2cnn(CC3CC3)c21 (stereo unspecified) | 56.7%
O=C(N1CCOCC1)N1C[C@H]2CN(Cc3nccs3)C[C@H]2C1 | 34.6%
CCCc1nc(C)c(C(=O)NCCn2ccnc2)s1 | 51%
Cc1noc(C)c1CN1CCn2c(CN3CCN(C)CC3)cnc2C1 | 21.6%
O=C(COC1CCCCC1)N1CCCC(n2ccnc2)C1 (stereo unspecified) | -29.8%
Cn1cc(-c2ncc3c(c2C(=O)O)CCN(Cc2ccccn2)C3)cn1 | 29.4%
CCOC(=O)c1cnn(-c2cc(C)ccn2)c1N | -104%
NCCc1nc(N[C@@H](CO)c2ccccc2)c2ccccc2n1 | 31.9%
Cn1cc(CN2CCCCC2c2ccc(-c3cccc(Cl)c3)nc2)cn1 (stereo unspecified) | 57.3%
Cc1ccccc1-c1cc(C(=O)N2CCCC(n3ccnc3C)C2)[nH]n1 (stereo unspecified) | 66.7%
Cc1cc(CN2CCc3nc(C)n(C)c(=O)c3CC2)[nH]n1 | 45.6%
COc1nccnc1N1CCC2(CCCN(C(C)C)C2=O)C1 (stereo unspecified) | -9.17%
COc1cccc(CN2CCC(c3nnc(-c4cnc(C)cn4)o3)C2)c1 (stereo unspecified) | 29.3%
Cc1cc(NC(=O)NC2CCN(C(C)C)CC2)c2ncccc2c1 | 70.5%
Cc1noc(C2CCCN(C(=O)c3cc(Cl)ccc3F)C2)n1 (stereo unspecified) | -49.5%
CC(Cn1cncn1)NCc1csc2c1CCCC2 (stereo unspecified) | 51.1%
Cc1ccc(C2CN(C(=O)NCc3nnc4ccccn34)CCO2)o1 (stereo unspecified) | 61.3%
Cc1nccn1C1CCCN(C(=O)c2cc(O)nc3ccccc23)C1 (stereo unspecified) | 52.7%
Cc1cn[nH]c1C1CCCCN1C(=O)CCc1c(C)n[nH]c1C (stereo unspecified) | 33.7%

SMILES | INHIBITION
CC(C)CN1CCn2nc(CNc3ncnc4[nH]ccc34)cc2C1 | -2.39%
COc1ccc(Cc2nc3c([nH]2)CC(C)(C)CNC3=O)c(OC)c1 | 16.8%
CN1C(=O)CC(C(=O)O)C12CCN(c1ccc3c(n1)CCCC3)CC2 (stereo unspecified) | -11.7%
COc1ccccc1OCCCN(C)c1cc(C)nc(N)n1 | 61.2%
CC(C)C(=O)N1CC[C@@H]2[C@H](CC1)N(Cc1cccnc1)CCS2(=O)=O | -20.1%
CN1C[C@H]2CNC[C@@]2(C(=O)N2CCN(c3ncccc3C#N)CC2)C1 | 48.1%
O=C([C@@H]1CCO[C@@H]2CCN(Cc3ccc(F)cc3)C[C@H]21)N1CCCCO1 | 30.3%
CCN1C(=O)CC[C@@H]2[C@H]1CCN2S(=O)(=O)Cc1ccc(C)cc1 | 45.2%
CCCSc1ncc(-c2nccn2CCC(N)=O)cn1 | 53.3%
Cc1nc2[nH]cnc(Nc3cnn(C)c3)c-2n1 | -10.6%
O=C1NCCN(CC2CC2)C12CCN(Cc1ccccc1)CC2 | 47.4%
Cc1ccsc1CN1CCC(c2nnc(Cn3cccn3)n2C)CC1 | 25.4%
COCC(=O)N1CC[C@@H](OCC2CC2)[C@@H]1Cc1cccnc1 | -31.4%
Cc1nc2c(N(C)Cc3ccnn3C)nc(N)nc2n1C | 32.3%
CN(c1cccnn1)[C@@H]1CC[C@@H]2CN(Cc3cccc(C(=O)O)c3)C[C@@H]21 | 30.6%
Cc1ccccc1CNC(=O)N1C[C@@H]2C[C@H](C(=O)N3CCCC3)[C@H](C1)O2 | -16.9%
O=C(c1cc(C2CC2)[nH]n1)N1CCN(Cc2ccccc2)CC1 | -26.6%
CN(c1cccnn1)C1CCN(C(=O)c2n[nH]c3c2CCC3)CC1 | -16.7%
CN(C)S(=O)(=O)N1C[C@H]2CC[C@@H](C1)N(CCC(=O)NCc1ccco1)C2 | 66.9%
Cc1nc(CNC(=O)N2CCCC(c3ncc[nH]3)C2)sc1C (stereo unspecified) | 23.5%
COCCC(=O)N1CCn2cc(CN3CCN(C)CC3)nc2C1 | -17.2%
CNC(=O)[C@H]1C[C@H]2OCC[C@H]2N(CC2CC2)C1 | 10.5%
CCn1nc(C)c(CCNC(=O)C2CCCN(C(C)=O)C2)c1C (stereo unspecified) | -20.2%

SMILES | INHIBITION
Cn1nnc2c1CCN(Cc1ccccn1)C2COCc1ccccc1 (stereo unspecified) | 21.3%
O=C(c1ccc2[nH]ccc2c1)N1CCCSCC1CN1CCCC1 (stereo unspecified) | 59.8%
COC(=O)CNC(=O)c1cn(Cc2ccccc2F)nn1 | 82.9%
CC(Cc1c(F)cccc1F)NC(=O)Nc1cnn(CC(N)=O)c1 (stereo unspecified) | 31.1%
COc1ccc(Cl)cc1CS(=O)(=O)Cc1nc(C2CC2)no1 | -3.96%
CCN(CC)C(CNC(=O)c1ccc(-n2cncn2)cc1)c1ccsc1 (stereo unspecified) | -2.46%
CN1CCc2onc(Cn3cccc3)c2C1 | -7.24%
O=C([C@@H](O)Cc1ccccc1)N1CCCn2cncc2C1 | 18.6%
Cc1oc(C)c(C(=O)N2CCCN(c3nccs3)CC2)c1C | -21.7%
NCCn1nc(C2CCN(Cc3ccc(Cl)c(Cl)c3)C2)c2nccnc21 (stereo unspecified) | 71.1%
Cc1noc(OCCOc2ccc(C#N)cc2)n1 | 18.6%
Cc1nn(C)c2nc(N3CCCCC3c3nccs3)sc12 (stereo unspecified) | 28.7%
Cc1cc(C)cc(CN2CCN(Cc3cc(C#N)n(C)c3)CC2=O)c1 | 11.8%
CN(Cc1nccn1C)c1ccc(-c2nccn2C)nn1 | -84.1%
O=C(Cc1ccc2c(c1)OCCO2)NC1CCCCC1 | -53.2%
Cc1nccn1C1CCCN(C(=O)CCNc2ncccn2)C1 (stereo unspecified) | 5.03%
Cc1cnn(CC2CCCN2Cc2nccn2CC(F)(F)F)c1 (stereo unspecified) | -10.1%
Cc1ccc(C(C)N(C)C(=O)c2ccc(=O)n(C)c2)s1 (stereo unspecified) | 37.4%
Cc1cc(C)n(C2CN(CCc3ccccn3)C2)n1 | 28.2%
O=C([C@H]1CN(Cc2ccccc2F)C[C@H]2OCC[C@@H]12)N1CCCO1 | 61.9%
Cc1nc2ccccc2nc1CN1CCOC(Cn2cccn2)C1 (stereo unspecified) | 26.5%
Cc1csc(N2CCCN(c3cc(C)nc(C)c3C#N)CC2)n1 | 91.9%
O=C(NCc1ccccc1Cn1cncn1)C1CCC1 | 11.4%

SMILES | INHIBITION
COc1ccc(F)cc1-c1ccccc1CC1(C(=O)O)CCOCC1 | 26.7%
CN(CC1CCCCO1)S(=O)(=O)c1cccc(C(=O)N2CCOCC2)c1 (stereo unspecified) | 1.19%
CC(=O)c1ccc(C(=O)N2C[C@@H](CN3CCCC3)[C@@H](CO)C2)cc1 | 32.5%
Cc1ccoc1C1=NNC(=CN2CCCC(Cn3cncn3)C2)O1 (stereo unspecified) | 27.1%
CCCc1ccc(OC23CCCN(CC2)C3)c(OC)c1 (stereo unspecified) | 14.9%
CSC(C)C(=O)N1CCCN(Cc2cnn(C(C)C)c2)CC1 (stereo unspecified) | -19.9%
COc1cccc(-c2cc(C3=NC(=CN4CCN(C)CC4)NO3)[nH]n2)c1 | 33.1%
Cc1ccc2nc(CNCCCN3CCCC3=O)cc(O)c2c1 | 31.7%
COCc1ccccc1C(=O)OCc1noc(C)n1 | 9.63%
COc1cccc(CC2(C(=O)O)CCN(c3ccc(Cl)cn3)CC2)c1 | 30.8%
Cc1cnn(CC2CCCCN2Cc2nc(C)c3ccccc3n2)c1 (stereo unspecified) | 36.1%
Cc1cc(O)ncc1NS(=O)(=O)c1cccc(F)c1F | 69.9%
Cc1nn(C)c2cnn(CC(=O)NCc3ccc(F)cc3)c12 | 44.9%
Cc1cc(C)n(CC2CCCN2C(=O)c2cccc(C#N)c2)n1 (stereo unspecified) | -3.585%
COCC1c2c(cnn2CC2CCOCC2)CCN1Cc1ccoc1 (stereo unspecified) | 14.4%
O=C(C1CCCO1)N1C[C@@H]2CCN(c3cnccn3)C[C@@H]2C1 (stereo partly specified) | 28.4%
CCOCCCNC(=O)CCSCc1csc(C)n1 | 63.8%
COc1ccc(Cn2c(=O)n(C)c(=O)c3sccc32)cc1 | 75.7%
Cc1nc(C)c(C)c(N2CCC3(CCOC3)C2)n1 (stereo unspecified) | -129%
Cc1cccc(C(=O)NC(C)CN2CCCC2=O)n1 (stereo unspecified) | 4%
Cc1nc(N2CCC(O)(c3ccc(F)cc3)CC2)c2c(C)nn(C)c2n1 | 51.2%
CCNC(=O)Nc1ncc(-c2cccnc2)s1 | 4.41%
CC(C)NC1CCc2c(ccc(=O)n2CCN2CCCC2=O)C1 (stereo unspecified) | -20.1%

SMILES | INHIBITION
O=C(c1ccc(=O)[nH]n1)N1CCCC(O)(CN2CCC(F)(F)CC2)CC1 (stereo unspecified) | -18.8%
CCc1nc(C2CCCN2Cc2nc(C3CC3)no2)no1 (stereo unspecified) | -34.9%
Cc1cc(C)n(CCC(=O)N2CCCC(n3cncn3)C2)n1 (stereo unspecified) | 64.7%
COCCS(=O)(=O)NC(C)c1ccccc1Br (stereo unspecified) | 4.34%
COCC(=O)N1CCc2cccc(S(=O)(=O)N3CCN(C)CC3)c2C1 | 8.51%
COCCN(C)C[C@@H]1CN(C(=O)c2c(F)ccc(OC)c2F)C[C@@H]1CO | 84.4%
O=C(Cc1ccsc1)N1CCCC(c2n[nH]c3ncccc23)C1 (stereo unspecified) | 67.7%
Cc1cc(C(=O)NCc2c(C)nn(C)c2C)nc(N2CCOCC2)n1 | 12.9%
Cc1nc(C)c(C(=O)N2CCc3nc4c(C)csc4c(=O)n3CC2)s1 | 39.7%
CSC1(CNC(=O)CCc2ccc(Cl)s2)CCOCC1 | -19.1%
CS(=O)(=O)N1CCc2sc(C(=O)NCCc3ccccn3)cc21 | -47.8%
CN(C)CCN1CCOCC2(CCCN(C(=O)c3ccoc3)C2)C1 (stereo unspecified) | 30.3%
CC(=O)N(C)CCCc1cc(-c2ccccc2)no1 | 24.75%
CCc1ccc(C(=O)N2CCC(c3nncn3CC)CC2)o1 | 28.1%
O=c1c2sccc2ncn1Cc1cc(C2CC2)[nH]n1 | 37.6%
CC(C)C(=O)N1CCCC(Cc2ccccn2)C1 (stereo unspecified) | 25%
Cc1ccc(NC2CCN(C(=O)c3ccc(Cl)o3)CC2)nn1 | -33.5%
CNc1ccnc(N2C[C@@H](C)[C@](O)(C3CCC3)C2)n1 | 30.1%
O=C(C1CC(=O)N(c2n[nH]c3cc(Br)ccc23)C1)N1CCCC1 (stereo unspecified) | -19.4%
